Screening data (PubChem BioAssay)
MITF inh: blocks human microphthalmia-associated transcription factor; inhibition, % at 2.6 µM; 0.91% of 650,000 active; AID 1259374; O75030; AlphaScreen MITF homodimerization, bead proximity signal; in the data active means inhibition above about 50%;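 further: 0% = vehicle wells with protein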
GPR151 activ: activates the human receptor GPR151. activation, % at 11.2 µM. Q8TDV0. AID 1508602. 1% of 650,000 active. PathHunter beta-arrestin GPR151 cells, luminescence; in the data active means activation above about 4.9%;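 further: 0% = median of compound wells and 100% = cells with positive control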
Target sequence (Q8TDV0 whole entry, looked up): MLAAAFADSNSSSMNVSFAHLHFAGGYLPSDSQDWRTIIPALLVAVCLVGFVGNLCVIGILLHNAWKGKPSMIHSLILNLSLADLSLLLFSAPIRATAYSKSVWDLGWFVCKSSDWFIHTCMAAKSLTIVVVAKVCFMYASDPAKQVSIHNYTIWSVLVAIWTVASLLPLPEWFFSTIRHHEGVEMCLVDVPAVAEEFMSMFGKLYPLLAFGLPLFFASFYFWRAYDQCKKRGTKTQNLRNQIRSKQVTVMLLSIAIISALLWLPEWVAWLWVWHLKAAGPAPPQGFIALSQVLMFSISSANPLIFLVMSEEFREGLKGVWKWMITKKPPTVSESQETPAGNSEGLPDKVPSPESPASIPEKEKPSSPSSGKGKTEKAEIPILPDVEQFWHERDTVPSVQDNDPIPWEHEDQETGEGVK
FBW7 act: human FBW7 E3 ligase activation, primary screen; normalized activity (activation), % at 26.1 µM; AID 1259310; 0.13% of 650,000 active; AlphaScreen FBW7–phospho-cyclin E peptide binding, activator screen; in the data active means normalized activity above about 1.9%;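 further: purified mutant Fbw7 with reduced substrate affinity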
TEAD-YAP inh: TEAD-YAP interaction inhibition; HEK-TIYL cells, TEAD-Gal4/YAP UAS-luciferase luminescence; inhibition, % at 9.12 µM; 1.4% of 640,000 active; in the data active means inhibition above about 32%;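 further: 0% = median of test compound wells and 100% = reference inhibitor wells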
Active calls of the source: *. Hits are enriched below; roughly 3.5% of the tested compounds scored in any of these assays.

SMILES	MITF inh	GPR151 activ	FBW7 act	TEAD-YAP inh
CCOc1cc(C(Nc2ccccn2)c2ccc3cccnc3c2O)ccc1OC (stereo not given)	31.2	0.8	-0.4	88.6*
CCOc1ccc(OCC)c(NS(=O)(=O)c2c[nH]c(C(=O)OC)c2)c1	-7.0	-1.1	-0.1	53.4*
COc1ccc(CNS(=O)(=O)c2ccc(Cl)c(OC)c2)cc1	-8.5	-0.4	-0.3	-0.8
COc1cc(C(=O)Nc2nc(-c3ccccn3)cs2)cc(OC)c1OC	30.9	-0.5	-0.2	73.3*
COc1cc(C(Nc2ccccn2)c2ccc3cccnc3c2O)cc(Br)c1OC (stereo not given)	18.9	-0.1	-0.1	76.2*
CC(C)n1cnc2c(NCc3ccccc3)nc(-c3ccc(C(=O)N4CCN(C)CC4)cc3)nc21	10.7	-0.4	0.0	-3.1
Nc1[nH]ncc1-c1ccc(NC(=O)C(N)Cc2ccccc2)cc1 (stereo not given)	5.0	0.6	-0.1	1.8
O=C(c1ccco1)N1CCN(c2ncc(-c3ccccc3CO)n3ccnc23)CC1	-3.8	-3.9	6.7*	-1.5
COCCn1c(SCC#N)nnc1-c1cnccn1	-3.1	0.5	0.1	1.0
Fc1ccccc1CSc1nnnn1-c1ccc2c(c1)OCO2	5.7	3.2	0.1	-6.7
O=C(CC1S/C(=N/N=C/c2ccc(C(=O)O)cc2)NC1=O)Nc1cccc2ccccc12 (stereo not given)	-3.8	-0.6	0.1	12.0
CC(C)N(CC(N)=O)c1ccc([N+](=O)[O-])cc1Cl	-0.4	1.3	-0.1	-11.1
CCOc1ccccc1Nc1nncc(=O)[nH]1	-2.9	-0.1	-0.1	11.2
CCCC(=O)NC(c1ccc(C)cc1)c1ccc2cccnc2c1O (stereo not given)	4.0	0.6	-0.5	69.2*
CC(=O)c1ccc(OCCCC(=O)NCc2ccco2)cc1	7.9	-0.5	-0.1	-4.1
COc1cc(/C=C/c2ccc(O)c(OC)c2)ccc1O	-0.1	-0.5	-0.1	-54.3
CN(C)c1ccc(C2N=C(c3ccccc3)NO2)cc1 (stereo not given)	8.1	-4.0	0.0	34.8*
COc1ccc(-c2cc3c(nn2)Nc2ccccc2S3)cc1	8.2	-4.0	0.9	85.6*
COC(=O)C(=NNc1ccc2c(c1)OCCO2)C(=O)OC	-0.5	-1.7	0.7	80.5*
CCOC(=O)c1c(C)n(C(=O)c2ccco2)c(=O)n1C(=O)c1ccco1	15.6	1.9	0.9	6.9
COc1ccc(-n2nc(C(=O)c3ccccc3)c(C(F)(F)F)cc2=O)cn1	-2.0	1.8	-0.1	49.1*
O=C1CCN(C(=O)c2ccc(-c3nc4ccccc4s3)s2)CC1	12.7	-10.9	0.4	98.9*
COc1ccc(C)cc1NS(=O)(=O)c1ccc(C)cc1	-13.4	-0.5	-0.1	7.1
OC[C@@H]1CCCN1c1ccnc2c(-c3ccccc3Cl)cnn12	1.4	-1.0	-0.1	48.4*
Cc1ccccc1CN(C)CCc1ccccn1	3.9	0.8	-0.1	-9.8
SMILES	MITF inh	GPR151 activ	FBW7 act	TEAD-YAP inh
Cc1cnc(Nc2ccncc2)nc1NCCOc1ccccc1	1.6	-2.0	0.5	2.3
O=C(Cc1ccccc1)Nc1ncc(Cc2ccccc2)s1	6.4	-1.0	-0.1	-1.1
COc1ccc(C(=O)N2CCC(C(=O)Nc3cccc4ccccc34)CC2)cc1OC	16.8	0.4	0.7	13.6
Cc1ccc2oc(-c3ccc(C(=O)Nc4ccc(NC(=O)C(C)(C)C)cc4)cc3)nc2c1	-2.4	1.9	-0.1	-38.6
Cc1ccc(NC(=O)Cn2cnc3c(cnn3-c3cccc(C)c3C)c2=O)cc1Cl	-5.7	-0.8	-0.1	5.8
Cc1cccc(C(C#N)c2cc(C)nc3ncnn23)c1 (stereo not given)	11.9	-1.9	2.1*	15.9
COc1ccc(CCNc2nc(-c3ccc(OC)nc3)ncc2C)cc1	3.5	-1.7	-0.1	41.4*
COc1cc(/C=N/NC(=O)c2n[nH]c3c2CCC3)ccc1O	10.2	1.8	-0.1	46.7*
COc1ccc2cc(-c3csc(N)n3)ccc2c1	10.0	-5.3	-0.1	32.4*
CC(=O)/C=C/n1c(=S)oc2ccccc21	7.2	-0.6	0.0	57.1*
COc1ccccc1C1Oc2ccc(Cl)cc2C2CC(c3ccc(Cl)cc3)=NN21 (stereo not given)	11.1	-1.7	0.1	-7.2
COc1ccc(C2CC(C(F)(F)F)n3nc(C(=O)N4CCCCC4)cc3N2)cc1OC (stereo not given)	-5.7	0.2	0.0	38.0*
CCN1CCN(C(=O)c2cc([N+](=O)[O-])ccc2Cl)CC1	14.9	-1.6	0.2	7.6
CC(=O)N1CCc2c(sc(NC(=O)c3ccccc3C)c2C#N)C1	-3.2	2.4	0.0	50.5*
O=S(=O)(Cc1ccccc1)N1CCN(c2ccc(F)cc2)CC1	-9.6	0.0	0.9	4.8
O=Cc1s/c(=N\S(=O)(=O)c2ccccc2)n(CCCCl)c1Cl	-0.3	-2.3	0.0	44.8*
CCOc1ccc(S(=O)(=O)Nc2cc(OC)ccc2OC)cc1C	6.1	-0.6	0.0	51.7*
CC(C)(C)C(=O)COC(=O)c1ccc(S(C)(=O)=O)c([N+](=O)[O-])c1	3.7	0.8	0.1	2.1
Cc1nc(-c2ccc(NC(=O)c3ccccc3)cc2)cs1	-7.0	-9.9	0.0	50.7*
O=C(O)C1C2CCC(O2)C1C(=O)Nc1ccc2c(c1)OCCO2 (stereo not given)	5.5	-1.2	0.0	8.1
CCCCN=Cc1c(O)n(-c2ccccc2)c(=O)[nH]c1=O	-5.3	-0.1	-0.1	1.4
COc1ccccc1C(=O)Nc1ccc(Nc2cc(-n3ccnc3)ncn2)cc1	1.2	-0.1	-0.1	36.9*
Cc1ccc(C)c(OCC(=O)Nc2ccccc2C(N)=O)c1C	9.3	-1.9	0.6	48.3*
O=C(Nc1nc2c(s1)CCCC2)c1cc(F)c(F)c(F)c1F	0.8	3.4	0.0	47.8*
Cc1ccccc1C(=O)NC(=S)Nc1ccc(C(=O)O)cc1	11.1	-3.8	0.3	15.6
SMILES	MITF inh	GPR151 activ	FBW7 act	TEAD-YAP inh
Cc1ccc(NC(=O)C(C)N2Cc3ccccc3C2=O)nc1 (stereo not given)	5.1	-0.6	0.1	81.8*
COc1ccc(C2Nc3ccc(C(=O)c4ccccc4)cc3NC3=C2C(=O)CCC3)cc1OC (stereo not given)	-8.7	-1.5	0.0	58.6*
COc1ccc(CCn2c(SCC(=O)Nc3ccc(C)c(Cl)c3)nc3ccccc3c2=O)cc1OC	3.0	-1.1	0.8	11.5
COc1cc(C(=O)N/N=C(\C)Cc2ccccc2)cc(OC)c1OC	12.0	-0.3	-0.1	58.4*
COc1ccc(CCNc2nc(-c3ccc(OC)cc3)ncc2C)cc1	-3.3	0.4	0.0	0.2
CC(=O)Oc1ccc2cc(NC(=O)c3ccc(C)cc3)c(=O)oc2c1	9.1	-0.4	0.0	52.5*
CCC(C)NC(=O)c1ccc2nc(-c3ccccc3)c(-c3ccccc3)nc2c1 (stereo not given)	-5.4	1.1	0.0	5.7
COC(=O)c1ccc2c(=O)n(CCC3=CCCCC3)c(SCC(=O)c3ccc(Br)cc3)nc2c1	-6.4	-0.9	0.0	-2.4
COC(=O)c1ccc(CNC(=O)c2cc(COc3ccc(OC)cc3Cl)on2)cc1	12.4	-1.6	0.0	-37.0
O=C1OC(c2ccccc2Cl)=N/C1=C\c1ccc2c(c1)OCO2	-17.8	1.2	-0.1	-4.1
Cc1cccc(CSc2nnc(CNC(=O)c3ccccc3)o2)c1	5.8	0.5	-0.1	7.8
O=C1CCCC2=C1C(c1cccc(Br)c1)Nc1ccc(C(=O)c3ccccc3)cc1N2 (stereo not given)	7.3	1.0	0.0	67.8*
COc1ccc(/C=N/NC(=O)c2[nH]nc3c2CCc2ccccc2-3)cc1OC	11.7	-1.6	0.1	45.8*
